# Source: PubChem BioAssay (several laboratories)
# NTR1 agonist – agonists of human NTR1, primary screen, imaging, U2OS cells, beta-arrestin-GFP, high content; Neurotensin receptor type 1 (Homo sapiens), P30989; NTR1-U2OS beta-arrestin-GFP spot imaging, agonist mode; activation, % at 20 µM; hit rate 0.17% among 330,000; AID 493036, 2011;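 active means activation at or above 40% of the spot to cytoplasm intensity ratio, with at least 20 cells analyzed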;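 further: 0% = DMSO without peptide and 100% = 100 nM NTR1 peptide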
# GRIN3A LBD mod – binders of NR3A ligand-binding domain, primary screen, biophysical, differential scanning fluorimetry, uHTS; NR3A LBD differential scanning fluorimetry, Tm shift; 0% = protein alone, 100% = glycine-bound protein; Tm shift relative to glycine control, % at 25 µM; hit rate 2.5% among 340,000;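 active means melting temperature shift of at least 10% of the positive control shift, at one fixed dose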
# H9c2 protect – cardioprotection against H2O2-induced cell death, primary screen, uHTS, H9c2 cells, ATPLite luminescence. protection from H2O2 cell death, % at 20 µM. hit rate 0.63% among 360,000. H9c2 cardiomyocytes, H2O2 injury protection, 2 h;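 active means compounds giving at least 50% protection of heart cells from peroxide-induced death in the single-dose screen, raw or plate-pattern-corrected value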;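 further: 0% = DMSO wells with peroxide and 100% = DMSO wells without peroxide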
# AI-2 QS modul – Vibrio harveyi AI-2 quorum sensing modulators, primary screen, JMH597 strain, luminescence/OD600 ratio; Vibrio harveyi JMH597 AI-2 luminescence/OD600 ratio, 9 h; hits give low values; strain lacks LuxN and CqsS sensors; 0 = neutral-control median; activity change, % at 7.5 µM; hit rate 0.4% among 300,000; AID 2094, 2009; in the data active means activity change below about -75%, passing the limit was not always enough;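 further: luminescence divided by OD600 gain over 9 h not by final OD600 alone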
# AHR activator – AHR activators, primary screen, cell-based, luminescence, luciferase reporter, human; Aryl hydrocarbon receptor (Homo sapiens), P35869; AHR-responsive luciferase reporter cells; activation, % at 5 µM; hit rate 2.5% among 320,000; AID 2796, 2010; in the data active means activation above about 47%;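 further: 0% = vehicle wells and 100% = reference agonist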
# Target sequence (P35869 whole entry, looked up): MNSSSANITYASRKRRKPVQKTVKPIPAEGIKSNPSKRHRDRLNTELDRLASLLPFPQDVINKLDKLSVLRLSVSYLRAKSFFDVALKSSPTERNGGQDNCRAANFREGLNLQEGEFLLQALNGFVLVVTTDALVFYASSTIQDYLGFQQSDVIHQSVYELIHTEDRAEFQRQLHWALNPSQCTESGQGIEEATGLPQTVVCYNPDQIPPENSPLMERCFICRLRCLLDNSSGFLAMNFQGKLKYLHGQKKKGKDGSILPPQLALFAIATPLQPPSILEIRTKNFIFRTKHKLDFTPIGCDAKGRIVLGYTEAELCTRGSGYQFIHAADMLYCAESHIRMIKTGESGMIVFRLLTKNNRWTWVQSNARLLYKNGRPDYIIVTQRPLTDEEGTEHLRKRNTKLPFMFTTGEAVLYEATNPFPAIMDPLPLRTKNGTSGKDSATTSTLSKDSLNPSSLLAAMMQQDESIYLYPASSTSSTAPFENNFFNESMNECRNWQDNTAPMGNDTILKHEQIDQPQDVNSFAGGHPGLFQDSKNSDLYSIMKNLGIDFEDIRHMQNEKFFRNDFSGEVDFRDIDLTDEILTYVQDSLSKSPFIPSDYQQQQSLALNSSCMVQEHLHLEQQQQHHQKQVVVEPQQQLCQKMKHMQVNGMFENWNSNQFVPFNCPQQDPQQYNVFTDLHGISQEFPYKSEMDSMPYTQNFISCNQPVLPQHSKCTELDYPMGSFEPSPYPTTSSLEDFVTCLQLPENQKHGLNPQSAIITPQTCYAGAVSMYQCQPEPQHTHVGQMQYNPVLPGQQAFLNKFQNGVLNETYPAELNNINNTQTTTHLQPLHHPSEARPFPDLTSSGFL
# SUMO Mot1 rescue – yeast Mot1-301 growth rescue at high temperature, primary screen, SUMOylation pathway inhibitor project, S. cerevisiae, ATP luminescence, 38.5C | S. cerevisiae Mot1-301 growth rescue; percent above DMSO median, 100 means doubled | growth rescue, % at 18.8 µM | hit rate 1% among 320,000;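 active means every valid replicate shows activation above 250% relative to neutral control wells; inactive means the rest, any valid replicate at or below 250%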;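 further: OY570 slx delta 5 strain wells were the positive control but not used for scaling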
# * marks the source's active call; other numbers are inactive results; x = no result given; + = active, no number. Hits are enriched below; roughly 6.2% of the tested compounds scored in any of these assays.
SMILES,NTR1 agonist,GRIN3A LBD mod,H9c2 protect,AI-2 QS modul,AHR activator,SUMO Mot1 rescue
Cc1ccccc1-c1nc(-c2ccccn2)no1,1,-2,-30,10,29,-40
O=C(N/N=C/c1c(Nc2cccc(C(F)(F)F)c2)nc2ccccn2c1=O)c1ccccc1[N+](=O)[O-],3,10*,5,1,12,-5
N#C/C(=C\c1cccs1)C(=O)c1ccccc1,0,14*,6,22,4,-7
NC(=O)c1cccc(-c2cc(Nc3ccc(OC(F)(F)F)cc3)ncn2)c1,17,25*,1,12,-12,-2
COc1cc(F)c(S(=O)(=O)N2CCOc3ccccc32)cc1OC,0,-2,-7,4,0,364
O=C(CSc1nncn1-c1cccnc1)Nc1cccc(C(F)(F)F)c1,-1,4,-1,-18,3,1
O=C(Nc1ccccc1)Nc1ccc(S(=O)(=O)N2CCCCC2)cc1,3,22*,-17,-23,4,-19
Cn1cccc1-c1nc2ccc(NC(=O)c3ccccc3)cc2[nH]1,1,5,-11,0,-8,-13
Cc1cc(C)c(C)c(S(=O)(=O)N2CCC(C(=O)Nc3ccc(S(=O)(=O)N4CCOCC4)cc3)CC2)c1C,6,19*,-10,31,0,0
CCCOc1ccc(/C=C/c2c([N+](=O)[O-])c(=O)n(C)c(=O)n2C)cc1,3,2,2,10,10,33
Cc1cc(C)cc(NC(=S)NCCSc2ccc(Cl)cc2)c1,5,13*,-10,-2,-3,-7
COc1nccnc1NS(=O)(=O)c1ccc(N=Cc2c(C)[nH]n(-c3ccc(Cl)cc3)c2=O)cc1,0,x,x,1,30,-16
Cc1cccc([N+](=O)[O-])c1NC(=O)CSc1nnc2ccccn12,-2,-2,7,x,-1,2
COc1ccc(Nc2nc(C)nc3c2oc2ccccc23)cc1,5,x,3,17,11,8
O=C(Nc1ccc(S(=O)(=O)N2CCOCC2)cc1)c1ccc(S(=O)(=O)N2CCOCC2)cc1,2,-5,-7,28,0,-1
CCOc1ccc(NC(=O)c2ccc(Cn3nc(C)cc3C)o2)cc1,1,1,0,14,47*,-5
Cn1c(CNc2nc3ccccc3n2C)nc2ccccc21,-2,0,0,26,49*,-8
O=C(NN=C1CCCCC1)Nc1ccccc1Cl,0,5,0,22,9,13
O=C(CNc1ccc2ccccc2c1)N/N=C/c1ccc(OC(=O)/C=C/c2ccco2)cc1,2,21*,-6,37,24,-9
NC(=O)CC1(CC(=O)O)CCCCC1,0,13*,1,0,1,12
O=C(Cn1cnc2ccccc2c1=O)c1ccc(Cl)cc1,x,0,-4,-31,x,x
CCOC(=O)C1CCN(C(=O)Cn2ncc3c([nH]c4ccccc43)c2=O)CC1,0,13*,-1,19,2,-3
O=C(Nc1ccc(Nc2ccccc2)cc1)c1ccc(Cl)c([N+](=O)[O-])c1,38,24*,-16,-68,-7,90
O=[N+]([O-])c1cc2oc3c(c2c(C=NCc2ccccc2)c1O)CCCC3,1,-2,61*,38,0,-10
O=C(N/N=C/c1cn(-c2ccccc2)nc1-c1cccs1)c1ccncc1,5,-28,54*,-1,16,24
SMILES,NTR1 agonist,GRIN3A LBD mod,H9c2 protect,AI-2 QS modul,AHR activator,SUMO Mot1 rescue
Cc1cc2c(c(C#N)c1C)NC=NC2C (stereo not given),x,x,26,x,x,x
COc1ccc(CN(C(=S)Nc2ccccc2)C2CC(=O)N(c3ccccc3)C2=O)cc1 (stereo not given),0,37*,2,21,0,-2
COc1ccc(CS(=O)(=O)CC(C)(O)c2ccccc2Cl)cc1 (stereo not given),-1,16*,0,16,2,28
COc1ccc(C(=O)NNC(=S)NC(=O)c2cccc([N+](=O)[O-])c2)cc1,-1,-9,17,-85*,2,-35
CCn1c(=O)cc(OCC(=O)NCc2cccs2)c2ccccc21,2,-3,9,24,68*,184
COc1ccc(-c2nnc(NC(=O)c3ccc(S(=O)(=O)N4CCCc5ccccc54)cc3)o2)cc1,1,6,63*,3,2,4
CCn1c(-c2cccnc2Cl)nc2cc(Cl)c(Cl)cc21,0,-4,-1,18,52*,-1
O=c1[nH]c(/C=C/c2ccccc2F)nc2ccccc12,2,39*,-14,12,x,-5
CC1(C)OC(=O)NC1c1ccccc1 (stereo not given),x,x,6,x,x,x
COc1cc(-c2nnc(SCC(=O)c3ccc(C)cc3)o2)cc(OC)c1OC,11,11*,14,32,0,4
CCOc1ccc(NC(=O)c2cccc(-n3cccc3)c2)cc1S(=O)(=O)N1CCOCC1,0,x,11,x,8,8
CN(c1cccc(NC(=O)CN(c2ccc(C34CC5CC(CC(C5)C3)C4)cc2)S(C)(=O)=O)c1)S(C)(=O)=O,7,30*,-5,3,0,-6
Cc1cccnc1Nc1nc(-c2ccc(O)cc2O)cs1,7,25*,13,1,61*,-17
CCc1nc(N)nc(N)c1-c1ccc(N(C)Cc2ccccc2)c([N+](=O)[O-])c1,x,13*,-8,x,x,x
CN1C(=O)CCC2(c3ccccc3)CC=C(O)C=C12 (stereo not given),x,-2,4,x,x,x
Cc1cc(C(=O)N/N=C/c2c(C)[nH]n(-c3ccccc3)c2=O)n[nH]1,-1,-2,-10,-3,16,4
COc1ccc(Cl)cc1NS(=O)(=O)c1cccc(C(=O)NCC(c2ccco2)N(C)C)c1 (stereo not given),0,0,11,8,3,14
COc1cc(NC(=O)c2ccc(Cl)cc2)c(OC)cc1Cl,6,10,-1,11,60*,-5
CC1(Oc2ccc(-n3ccnc3)cc2)CCN(Cc2cccn2-c2nccs2)C1 (stereo not given),x,x,3,x,x,x
Cc1ccc2c(c1)c1c3n2CCN(CCC#N)C3CCC1 (stereo not given),x,x,-2,x,x,x
Cc1cc(=O)oc2cc(OCC(=O)NC3(C#N)CCCCC3)c(Cl)cc12,2,0,2,x,x,x
Cc1cccc(C2=NN(c3ccccc3)[C@@H](C(=O)N3CCOC3=O)[C@@H]2c2ccccc2)c1,8,-2,-8,x,x,x
COc1ccc2c(c1)C(c1ccc(Cl)cc1)NC(=O)C2 (stereo not given),-1,-5,-9,5,0,39
COc1ccc(OC)c(Nc2nc(NCc3ccco3)c3ccccc3n2)c1,30,-6,-7,57,60*,-11
COc1ccc(C(=O)Nc2ccc(S(=O)(=O)N3CCCC3)cc2)cc1,-1,14*,0,-7,3,2
